For 13 molecules, activity change, negative = inhibition results are on record in PubChem BioAssay AID1745853 (National Center for Advancing Translational Sciences (NCATS), 2022).

What all share (assay): Primary Screen for Target Class Profiling of Small Molecule Inhibitors of Methyltransferases
Experiment [1] addresses Catechol O-methyltransferase (Homo sapiens) (UniProt P21964). Particulars: purified enzyme, MTase-Glo SAH luminescence; activity change, negative = inhibition: at 40 µM, stronger effect = lower value; outcome: 40 uM. The source says: (§1) PI: Matthew D. Hall Ph.D. and Quinlin M. Hanson Ph.D.
(§2) National Center for Advancing Translational Sciences (NCATS)
(§3) National Institute of Health (NIH), Rockville, MD
(§4) Target class profiling (TCP) is a chemical biology approach amenable to investigating understudied biological targets. TCP is achieved by developing a generalizable assay platform and applying it to screen a curated set of compound libraries against representative members of a target class. Small molecule methyltransferases (SMMTase) are a subclass of methyltransferase that act on metabolites to modulate signaling pathways, metabolize xenobiotics, or balance the available methyl pool. We screened four curated libraries totaling 27,574 unique compounds against the SMMTases nicotinamide N-methyltransferase (NNMT), phenylethanolamine N-methyltransferase (PNMT), histamine N-methyltransferase (HNMT), glycine N-methyltransferase (GNMT), catechol O-methyltransferase (COMT), and guanidinoacetate N-methyltransferase (GAMT). The data generated by this TCP can be leveraged for informed tool molecule development. For example, in the associated publication we identified a chemotype of HNMT-selective inhibitors. Additionally, we identified a putative SMMTase-selective inhibitor with potential as a tool molecule for studying broader methyltransferase biology.
(§5) High-through put screening assays were developed at the National Center for Advancing Translational Science (NCATS) for the enzymes NNMT, PNMT, HNMT, GNMT, COMT, and GAMT. Enzymatic activity was measured as a function of SAM cofactor conversion using the MTase Glo kit (Promega) for all enzymes. All assays were performed in 1536-well format with substrates and SAM concentrations at KM values. Enzyme concentration and assay timing were optimized for 10-20% SAM conversion. Initial screening of 27,574 compounds was done as single-point assays using the highest compound concentration (40 uM). […] These compounds were replated in 11-point dose response and assayed against NNMT, PNMT, HNMT, GNMT, COMT, GAMT, and a counter-assay. The IC50 and efficacy (maximal response) values were determined for each dose-response curve. These values are also accounted for in the area under the curve (AUC) values.
(§6) PROTOCOL TABLE (as described by Inglese J, Shamu CE and Guy RK. 2007)
(§7) SEQUENCE No. (e.g., 1, 2, 3, etc.); […] (e.g., Cells, Incubation, Reagent, etc.); VALUE; DESCRIPTION.
(§8) 1; Reagent; 2 uL; SMMTase Enzyme (2x) in reaction buffer, columns 1- 48.
(§9) 2; Reagent; 1 uL; SAM (4x) in reaction buffer, columns 1-48.
(§10) 3; Controls; 23 nL; DMSO in column 4; sinefungin in DMSO (0 uM - 40 uM) in 7-point 1:2 dilution series (n = 2) in column 2.
(§11) 4; Compounds; 23 nL; Columns 5-48.
(§12) 5; Reagent; 1 uL; Substrate (4x) in reaction buffer, columns 2-48.
(§13) 6; Time; 20-30 min; Incubation.
(§14) 7; Reagent; 1 uL; MTase-Glo reagent (5X), columns 1-48.
(§15) 8; Time; 30 min; Incubation.
(§16) 9; Reagent; 5 uL; MTase-Glo Detection reagent, columns 1-48.
(§17) 10; Time; 30 min; Incubation, luminescence evolution.
(§18) 11; Detection; Luminescence; ViewLux uHTS Microplate Imager (PerkinElmer).
(§19) NOTES (numbers refer to Sequence numbers above)
(§20) 1, 2, 5. White Medium Binding Greiner 1536-well plates (Cat #789175-F, Greiner Bio-One, Monroe, NC); Reaction buffer: 50 mM Tris, pH 8.0, 3 mM MgCl2, 1 mM EDTA, 50 mM NaCl, 1 mM DTT, and 0.1 mg/mL BSA. Evaporation was prevented by covering assay plates with metal lids containing holes to allow gas diffusion.
(§21) 1. Six SMMTase were profiled: HNMT, GNMT, PNMT, COMT, NNMT, GAMT
(§22) 5. The corresponding substrate was used for each enzyme: HNMT - 5.3 uM Histamine; GNMT - >500 uM Glycine; PNMT - 16.2 uM Norephinephrine; COMT - 13.7 uM Norephinephrine; NNMT - 3.8 uM Nicotinamide; GAMT - 2.5 uM Guanidinoacetate.6, 8, 10. Room temperature
(§23) 6. Final reaction conditions: 10 nM COMT, 5 uM SAM, 15 uM norepinephrine, 50 mM Tris, pH 8.0, 3 mM MgCl2, 1 mM EDTA, 50 mM NaCl, 1 mM DTT, and 0.1 mg/mL BSA; refer to tables 2 and S1 for specific timing.
8. […]

Experiment [2] concerns the target Glycine N-methyltransferase (Homo sapiens) (UniProt Q14749). Particulars: purified enzyme, MTase-Glo SAH luminescence; measured here: GNMT inhibition; at 40 µM; stronger effect = lower value.
From the text: as §1, §2, §3, §4, §5, §6, §7, §8, §9, §10, §11, §12, §13, §14, §15, §16, §17, §18, §19, §20, §21, §22, §23
8. […]

Experiment [3] addresses Guanidinoacetate N-methyltransferase (Homo sapiens) (UniProt Q14353). Particulars: purified enzyme, MTase-Glo SAH luminescence; measured here: GAMT inhibition; at 40 µM; stronger effect = lower value.
From the text: as §1, §2, §3, §4, §5, §6, §7, §8, §9, §10, §11, §12, §13, §14, §15, §16, §17, §18, §19, §20, §21, §22, §23
8. […]

The target in experiment [4] is Histamine N-methyltransferase (Homo sapiens) (UniProt P50135). Conditions: purified enzyme, MTase-Glo SAH luminescence; measured here: HNMT inhibition; at 40 µM; stronger effect = lower value.
Sequence of Histamine N-methyltransferase (Homo sapiens) (P50135 whole entry, looked up): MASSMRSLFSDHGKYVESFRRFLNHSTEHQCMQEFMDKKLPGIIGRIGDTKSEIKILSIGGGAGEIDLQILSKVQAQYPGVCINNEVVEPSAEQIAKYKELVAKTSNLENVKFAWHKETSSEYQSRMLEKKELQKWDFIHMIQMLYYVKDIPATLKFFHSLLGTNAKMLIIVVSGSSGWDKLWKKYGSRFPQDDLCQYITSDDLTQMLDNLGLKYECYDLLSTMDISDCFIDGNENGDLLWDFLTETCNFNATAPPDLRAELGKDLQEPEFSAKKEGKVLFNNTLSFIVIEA
From the text: as §1, §2, §3, §4, §5, §6, §7, §8, §9, §10, §11, §12, §13, §14, §15, §16, §17, §18, §19, §20, §21, §22, §23
8. […]

In experiment [5] the target is Nicotinamide N-methyltransferase (Homo sapiens) (UniProt P40261). Conditions: purified enzyme, MTase-Glo SAH luminescence; measured here: NNMT inhibition; at 40 µM; stronger effect = lower value.
Sequence of Nicotinamide N-methyltransferase (Homo sapiens) (P40261 whole entry, looked up): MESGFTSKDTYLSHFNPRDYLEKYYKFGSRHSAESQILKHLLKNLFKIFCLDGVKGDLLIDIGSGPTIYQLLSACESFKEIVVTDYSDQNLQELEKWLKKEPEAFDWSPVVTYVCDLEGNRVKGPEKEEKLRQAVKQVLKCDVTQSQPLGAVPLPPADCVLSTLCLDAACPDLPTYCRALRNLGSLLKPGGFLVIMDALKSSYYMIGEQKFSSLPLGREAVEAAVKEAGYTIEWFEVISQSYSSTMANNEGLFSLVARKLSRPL
From the text: as §1, §2, §3, §4, §5, §6, §7, §8, §9, §10, §11, §12, §13, §14, §15, §16, §17, §18, §19, §20, §21, §22, §23
8. […]

Experiment [6] addresses Phenylethanolamine N-methyltransferase (Homo sapiens) (UniProt P11086). Particulars: purified enzyme, MTase-Glo SAH luminescence; measured here: PNMT inhibition; at 40 µM; stronger effect = lower value.
From the text: as §1, §2, §3, §4, §5, §6, §7, §8, §9, §10, §11, §12, §13, §14, §15, §16, §17, §18, §19, §20, §21, §22, §23
8. […]

Hit rate of the full screen: of about 25,000 compounds, about 970 (3.9%) were called active. Roughly 8% stayed inconclusive and do not appear here. This is one part of a sample in which actives are shown more often than they occur. How the calls were made is not given here.
On the % scale 0 is the no-effect control and ±100 the full control effect.

Sequence of Phenylethanolamine N-methyltransferase (Homo sapiens) (P11086 whole entry, looked up): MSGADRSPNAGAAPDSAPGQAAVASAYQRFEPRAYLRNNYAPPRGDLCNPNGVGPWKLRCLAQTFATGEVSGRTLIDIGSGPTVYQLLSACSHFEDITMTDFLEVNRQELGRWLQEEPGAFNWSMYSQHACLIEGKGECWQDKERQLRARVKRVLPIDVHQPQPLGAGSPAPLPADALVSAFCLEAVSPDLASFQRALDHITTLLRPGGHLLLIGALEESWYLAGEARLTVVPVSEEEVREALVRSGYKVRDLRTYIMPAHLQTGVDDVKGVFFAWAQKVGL
Sequence of Catechol O-methyltransferase (Homo sapiens) (P21964 whole entry, looked up): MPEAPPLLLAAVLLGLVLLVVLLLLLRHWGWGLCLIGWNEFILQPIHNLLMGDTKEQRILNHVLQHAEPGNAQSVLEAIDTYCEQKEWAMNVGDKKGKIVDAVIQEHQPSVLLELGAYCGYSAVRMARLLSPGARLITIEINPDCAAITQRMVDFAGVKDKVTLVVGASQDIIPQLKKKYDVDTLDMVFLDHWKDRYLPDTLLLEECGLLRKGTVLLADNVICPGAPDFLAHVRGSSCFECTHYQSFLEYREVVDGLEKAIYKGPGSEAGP
Sequence of Glycine N-methyltransferase (Homo sapiens) (Q14749 whole entry, looked up): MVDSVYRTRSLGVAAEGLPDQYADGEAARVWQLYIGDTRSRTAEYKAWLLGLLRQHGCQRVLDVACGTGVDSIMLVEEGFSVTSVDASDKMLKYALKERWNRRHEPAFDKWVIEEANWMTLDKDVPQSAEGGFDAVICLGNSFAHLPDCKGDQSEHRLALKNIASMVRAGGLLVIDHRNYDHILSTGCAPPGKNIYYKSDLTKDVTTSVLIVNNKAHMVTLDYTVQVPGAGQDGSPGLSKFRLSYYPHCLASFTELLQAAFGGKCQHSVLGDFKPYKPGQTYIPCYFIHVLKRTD

On to `COc1ccc(-c2ncc3c(n2)OCCN(Cc2ccccc2)C3=O)cn1`, for which the activity change, negative = inhibition in experiment [1] is -3.7% (inactive); in experiment [2], -12%; in experiment [3], -5.92%; in experiment [4], -5.55%; in experiment [5], -19.1%; in experiment [6] it was -28.2%.
Take `N#CSc1cc(SC#N)c(N)nc1N`: the activity change, negative = inhibition in experiment [1] was -62.1% (active); in experiment [2], -92.7%; in experiment [3] it was -77.3%; in experiment [4], -92.3%; in experiment [5], -58.6%; in experiment [6], -40.8%.
For the molecule `Cc1ccc(Cn2c(=O)c3ccccc3n3c(CCC(=O)NCc4ccc5c(c4)OCO5)nnc23)cc1`, the activity change, negative = inhibition in experiment [1] was -5.97% (inactive); in experiment [2], -13.5%; in experiment [3] it was 2.22%; in experiment [4], -2.65%; in experiment [5], -2.38%; in experiment [6], -7.16%.
Consider `COCC(=O)Nc1ncncc1-c1noc([C@@H]2CCCN2Cc2cc(OC)c(OC)c(OC)c2)n1`, for which the activity change, negative = inhibition was -16.9% (inactive) in experiment [1]; -9.35% in experiment [2]; -8.08% in experiment [3]; -8.93% in experiment [4]; -16.4% in experiment [5]; -12.8% in experiment [6].
Turning to `CCCn1c(=O)c2ccc(C(=O)NC(C)CC)cc2n2c(=O)n(CC(=O)Nc3cc(C)cc(C)c3)nc12` (stereo not drawn), the activity change, negative = inhibition in experiment [1] is 4.21% (inactive); in experiment [2], 2.22%; in experiment [3] it was 5.41%; in experiment [4], 6.27%; in experiment [5] it was 0.889%; in experiment [6] it was 3.91%.
Consider `COc1ccc(OC)c(CNC(=O)CCn2ccc3cc(S(=O)(=O)N4CCCCC4)ccc32)c1`, for which the activity change, negative = inhibition is -2.28% (inactive) in experiment [1]; -4.44% in experiment [2]; 0.679% in experiment [3]; -7.33% in experiment [4]; -15% in experiment [5]; -3.87% in experiment [6].
Consider `CN1C(=O)c2cc(C(=O)NCCc3cccs3)nn2CC1(C)C(=O)NCc1ccc(F)cc1` (stereo not drawn), for which the activity change, negative = inhibition was 1.71% (inactive) in experiment [1]; 3.48% in experiment [2]; 0% in experiment [3]; -2.18% in experiment [4]; 9.12% in experiment [5]; 3.02% in experiment [6].
`COc1cccc(S(=O)(=O)N2CCC([C@H]3[C@@H](OC)C(=O)N3C(C)C)CC2)c1`: the activity change, negative = inhibition was -16.7% (inactive) in experiment [1]; -11% in experiment [2]; -0.234% in experiment [3]; -8.83% in experiment [4]; -11.7% in experiment [5]; -7.58% in experiment [6].
As to `CCCS(=O)(=O)N1CCCC(Cc2noc(-c3cnccn3)n2)C1` (stereo not drawn), the activity change, negative = inhibition was -2.88% (inactive) in experiment [1]; -4% in experiment [2]; -4.91% in experiment [3]; -0.21% in experiment [4]; -5.94% in experiment [5]; -4.02% in experiment [6].
Regarding `Cc1cc2c(F)c(Oc3ncnn4cc(OCC(C)O)c(C)c34)ccc2[nH]1` (stereo not drawn), the activity change, negative = inhibition is 3.68% (inactive) in experiment [1]; 3.84% in experiment [2]; 9.85% in experiment [3]; 8.7% in experiment [4]; -17.3% in experiment [5]; -3.09% in experiment [6].
On to `Cc1cccc(CSc2nnc3n(CC(C)C)c(=O)c4ccccc4n23)c1`, for which the activity change, negative = inhibition in experiment [1] is 2.1% (inactive); in experiment [2], -7.23%; in experiment [3], 0.416%; in experiment [4] it was 3.69%; in experiment [5], -10.9%; in experiment [6], 4.42%.
As for `CC1CCCC(NC(=O)C2(C)Cn3c(nc4ccccc43)C(=O)N2Cc2ccc(Cl)cc2)C1C` (stereo not drawn), the activity change, negative = inhibition was 1.59% (inactive) in experiment [1]; -0.93% in experiment [2]; 1.75% in experiment [3]; 0.57% in experiment [4]; 2.43% in experiment [5]; -2.27% in experiment [6].
Consider `C[C@@H]1C[C@H]2O[C@@]3(O[C@@H]2C(C)(C)O)C(O)[C@@]2(C)C4CCC5C(C)(C)[C@@H](O[C@H]6OC[C@H](O)[C@@H](O)[C@@H]6O)CC[C@@]56C[C@@]46CC[C@]2(C)C13` (stereo partly drawn), for which the activity change, negative = inhibition is -3.8% (inactive) in experiment [1]; 0% in experiment [2]; -1.51% in experiment [3]; -4.39% in experiment [4]; -13.7% in experiment [5]; -0.709% in experiment [6].
